Source: PubChem BioAssay (National Center for Advancing Translational Sciences (NCATS))
HT1080NT lethal: kills 2HG-producing HT-1080-NT fibrosarcoma cells. 360,000 tested, 1.6% active. HT-1080-NT fibrosarcoma viability, CellTiter-Glo ATP luminescence, 48 h. Potency, µM (titrated, usually from 46.1 µM), hits mostly cytotoxic;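 further: NT is the 2HG producing partner of a matched IDH1 knockdown line; nearly all actives have a fitted effect of over 55% in size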
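Luminescent CellTiter-Glo readout after 48 hours of compound exposure at 37 degrees C defined viability of HT-1080-NT cells. Activity was normalized to DMSO wells and cell-free media wells; concentration-response curves were fitted and assigned curve classes.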
IL-1B inflam inh: blocks inflammasome-driven IL-1 beta release; activity change, % at 57.5 µM; AID 743279; THP-1 LPS/ATP IL-1B secretion, AlphaLISA, 16 h; hits give low values; 360,000 tested, 4.7% active; in the data active means activity change below about -50%; inconclusive means mostly about -30% to -49%
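Secreted IL-1B measured by AlphaLISA bead assay after 16 h compound exposure of THP-1 cells; compounds (final up to 57.5 uM) added 1 h before LPS (250 ng/mL) and ATP (1.25 mM) stimulation; lower signal means less secretion.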
ALOX12 inh: inhibitors of human 12S-lipoxygenase ALOX12. P18054. purified 12hLO, xylenol orange hydroperoxide absorbance. Potency, µM (doses to about 108 µM), hits mostly inhibitors. 580,000 tested, 1.1% active. AID 1671190
Target sequence (P18054 whole entry, looked up): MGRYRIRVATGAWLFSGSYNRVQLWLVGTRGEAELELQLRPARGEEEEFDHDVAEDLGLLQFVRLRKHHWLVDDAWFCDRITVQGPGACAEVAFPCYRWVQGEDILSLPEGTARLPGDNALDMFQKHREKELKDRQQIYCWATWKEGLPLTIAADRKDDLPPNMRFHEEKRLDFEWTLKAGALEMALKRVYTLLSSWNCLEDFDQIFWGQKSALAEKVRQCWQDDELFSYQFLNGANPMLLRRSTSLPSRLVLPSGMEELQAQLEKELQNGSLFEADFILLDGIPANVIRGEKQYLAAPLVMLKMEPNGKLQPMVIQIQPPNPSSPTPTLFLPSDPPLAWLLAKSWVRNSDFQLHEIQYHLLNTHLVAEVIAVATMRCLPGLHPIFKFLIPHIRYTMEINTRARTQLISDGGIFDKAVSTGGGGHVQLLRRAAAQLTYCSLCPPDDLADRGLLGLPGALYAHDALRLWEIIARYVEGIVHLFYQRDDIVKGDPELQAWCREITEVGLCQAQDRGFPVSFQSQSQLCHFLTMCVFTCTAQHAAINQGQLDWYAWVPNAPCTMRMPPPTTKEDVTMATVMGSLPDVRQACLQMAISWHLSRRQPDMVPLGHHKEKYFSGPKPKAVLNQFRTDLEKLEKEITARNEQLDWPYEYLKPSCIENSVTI
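Hydroperoxide product was detected by ferrous iron/xylenol orange as the 573 to 405 nm absorbance ratio. Arachidonic acid at 40 uM (final) was turned over for 30 min at room temperature by 150 nM human 12hLO, pH 7.0 Hepes buffer, after 15 min compound preincubation.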
DT40 TDP1 no CPT: qHTS for Inhibitors of human tyrosyl-DNA phosphodiesterase 1 (TDP1): qHTS in cells in absence of CPT; AID 686978, 2013; Potency, µM (top dose mostly 46.2 µM), hits mostly inhibitors; 420,000 tested, 15% active; DT40 Tdp1-/- hTDP1 cells, no CPT, ATP luminescence, 48 h; further: nearly all actives have a fitted effect of over 55% in size
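Camptothecin absent (DMSO only). Human TDP1-complemented DT40 knockout cells, 400 cells/well, 37 °C for minimum 48 hr; ATP measured via CellTiter-Glo, 30 min dark incubation, luminescence.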
HT1080 IDH1KD tx: kills HT-1080 cells with IDH1 knockdown; HT-1080 IDH1 knockdown viability, ATP luminescence, 48 h; Potency, µM (titrated, usually from 46.1 µM), most hits filed as cytotoxic; 360,000 tested, 2% active; AID 686971
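After a 2 h attachment period, IDH1KD HT-1080 cells took pin-transferred compound for 48 h at 37 °C; ATP-based luminescence after 10 min room-temperature reagent incubation reported viability.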
DT40 TDP1 CPT: DT40-hTDP1 cell growth loss with CPT; chicken DT40 Tdp1-/-;hTDP1 cells + 20 nM CPT, ATP luminescence, 48 h; AID 686979; 420,000 tested, 12% active; Potency, µM (top dose mostly 46.2 µM), actives largely listed as inhibitors; further: nearly all actives have a fitted effect of over 55% in size
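Cell growth measured by CellTiter-Glo luminescence after a minimum 48 h, 37 C compound exposure with 20 nM CPT in Tdp1-knockout DT40 cells stably expressing hTDP1, seeded 400/well; qHTS titration format.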
A number is an active result; ! = not active in a repeat. The full list was thinned out, with hits kept by preference. Unless noted, the call rests on the fitted dose curve; in most records, active means well fitted curve in the direction sought with a large enough effect; inconclusive means small, poorly fitted or top-dose-only effect, or another doubt; inactive means no such curve, though single readings can be large; an effect the other way counts as inactive or inconclusive.

Cc1nn(C)c(Oc2ccc(Cl)cc2)c1C(=O)Nc1ccc(F)cc1F was read as HT1080NT lethal inactive, IL-1B inflam inh inactive, ALOX12 inh inactive, DT40 TDP1 no CPT 7.31µM, HT1080 IDH1KD tx inactive and DT40 TDP1 CPT inconclusive.
CN(C)CCNc1ccc(CO)c2oc3ccc(O)cc3c(=O)c12 was read as HT1080NT lethal inconclusive, IL-1B inflam inh -98.5, ALOX12 inh inconclusive, DT40 TDP1 no CPT 0.651µM, HT1080 IDH1KD tx 20.6µM and DT40 TDP1 CPT 0.13µM.
Screening CCOC(=O)c1ccccc1NC(=O)N(C(C)C)C1CCN(C(C)=O)CC1 returned ALOX12 inh inactive, DT40 TDP1 no CPT 15µM and DT40 TDP1 CPT 15µM.
For COc1ccc2c(c1)c1c(c(=O)n(Cc3ccccc3)c(=O)n1CC(=O)NCc1ccccc1)n2C the results were ALOX12 inh inactive, DT40 TDP1 no CPT inactive and DT40 TDP1 CPT inactive.
`N=c1c2c(-c3ccccc3)c(-c3ccccc3)n(Cc3ccccc3)c2ncn1CCCn1ccnc1` gave HT1080NT lethal 23µM, IL-1B inflam inh inactive, ALOX12 inh inactive, DT40 TDP1 no CPT inconclusive, HT1080 IDH1KD tx 23µM and DT40 TDP1 CPT 16µM.
For COc1cc(/C=C/C(=O)c2ccc(C)cc2)ccc1OCC#N the results were HT1080NT lethal inconclusive, IL-1B inflam inh -114.2, ALOX12 inh inactive, DT40 TDP1 no CPT inconclusive, HT1080 IDH1KD tx 20.6µM and DT40 TDP1 CPT inconclusive.
CCSc1ncc(Cl)c(C(=O)N(Cc2ccc(N(C)C)cc2)C2CCS(=O)(=O)C2)n1 (stereo not drawn) was read as HT1080NT lethal inactive, IL-1B inflam inh inactive, ALOX12 inh inconclusive, DT40 TDP1 no CPT inactive, HT1080 IDH1KD tx inactive and DT40 TDP1 CPT inconclusive.
For CC(=O)NN1C(=O)/C(=C/c2ccc(Br)o2)SC1=S the results were HT1080NT lethal inactive, IL-1B inflam inh inactive, ALOX12 inh inconclusive, DT40 TDP1 no CPT inconclusive, HT1080 IDH1KD tx inactive and DT40 TDP1 CPT inconclusive.
For O=c1oc2cc(O)ccc2cc1-c1nnc(Nc2cccc(Cl)c2)s1 the results were ALOX12 inh inactive.
Screening O=[N+]([O-])c1ccc(Cl)c(/C=N/N2CCN(Cc3ccccc3Cl)CC2)c1 returned HT1080NT lethal inactive, IL-1B inflam inh inactive, ALOX12 inh inactive, DT40 TDP1 no CPT 21µM, HT1080 IDH1KD tx inactive and DT40 TDP1 CPT inconclusive.
Screening O=C(Cc1csc(Nc2nc(=S)[nH]c3ccccc23)n1)NCc1cccc(Cl)c1 returned HT1080NT lethal inactive, IL-1B inflam inh inactive, ALOX12 inh inactive, DT40 TDP1 no CPT 18µM, HT1080 IDH1KD tx inconclusive and DT40 TDP1 CPT inconclusive.
Screening CCC1CCC(NC(=O)c2ccncc2)CC1 (stereo not drawn) returned ALOX12 inh inactive.
For Cc1ccc(C(=O)Nc2nc3c(s2)CCCC3)o1 the results were HT1080NT lethal inactive, IL-1B inflam inh inactive, ALOX12 inh inactive, DT40 TDP1 no CPT inconclusive, HT1080 IDH1KD tx inactive and DT40 TDP1 CPT 23.1µM.
For CCn1c(/C=C/c2cccc([N+](=O)[O-])c2)nc2ccccc2c1=O the results were HT1080NT lethal inactive, IL-1B inflam inh inactive, ALOX12 inh inactive, DT40 TDP1 no CPT inconclusive, HT1080 IDH1KD tx inactive and DT40 TDP1 CPT inconclusive.
O=C(/C=C/c1cccnc1)/C=C/c1cccnc1 was read as HT1080NT lethal 4.1µM, IL-1B inflam inh -93, ALOX12 inh inactive, DT40 TDP1 no CPT 0.58µM, HT1080 IDH1KD tx 3.3µM and DT40 TDP1 CPT 1µM.
Screening CCNC(=O)N1C[C@@H]2OCC(=O)N(C(C)C)[C@@H]2C1 returned ALOX12 inh inactive.
COc1ccccc1C(=O)COC(=O)c1cc(S(N)(=O)=O)ccc1F was read as ALOX12 inh inactive.
For COc1ccc(-c2c(-c3ccsc3)oc3ccc(N4CCOCC4)cc23)cn1 the results were HT1080NT lethal inactive, IL-1B inflam inh inactive, ALOX12 inh inactive, DT40 TDP1 no CPT 16.4µM, HT1080 IDH1KD tx inactive and DT40 TDP1 CPT inconclusive.
CCCCCCCCN1C(=O)[C@H](CC(=O)N2CCOCC2)C[C@@]2(C(=O)OC)CCCCC=C12 was read as HT1080NT lethal inactive, IL-1B inflam inh inactive, ALOX12 inh inactive, DT40 TDP1 no CPT 14.6µM, HT1080 IDH1KD tx inactive and DT40 TDP1 CPT 18.4µM.
Screening CCCCc1c(-c2ccccc2OC)ncn1CCc1ccccc1Cl returned HT1080NT lethal inconclusive, IL-1B inflam inh -61.8, ALOX12 inh inactive, DT40 TDP1 no CPT 14.6µM, HT1080 IDH1KD tx inconclusive and DT40 TDP1 CPT 7.31µM.
Screening O=S(=O)(Nc1cccc(C(F)(F)F)c1)c1ccc(-c2cnc(C3CC3)o2)cc1 returned ALOX12 inh inconclusive, DT40 TDP1 no CPT 2.59µM and DT40 TDP1 CPT 3.66µM.
Screening O=C(/C=C/c1ccsc1)c1ccc(O)cc1 returned ALOX12 inh 50µM.
For COc1ccccc1C(=O)Nc1ccc(N2CCN(C(=O)CC(C)C)CC2)cc1 the results were ALOX12 inh inactive.
For S=C(Nc1ccc(Nc2ccccc2)cc1)NC1CCCCCC1 the results were HT1080NT lethal inconclusive, IL-1B inflam inh -79, ALOX12 inh 45µM, DT40 TDP1 no CPT 16µM, HT1080 IDH1KD tx inconclusive and DT40 TDP1 CPT 23µM.
CN1CCN(S(=O)(=O)c2cc3cc(Cl)ccc3oc2=O)CC1 was read as ALOX12 inh inactive.
Screening CCN(C(=O)CSc1nnc(-c2cccs2)n1N)C1CCCCC1 returned ALOX12 inh inactive.
`O=S(=O)(N/N=C1\CC(c2ccccc2)Oc2ccccc21)c1ccccc1` (stereo not drawn) gave HT1080NT lethal inactive, IL-1B inflam inh inactive, ALOX12 inh inactive, DT40 TDP1 no CPT inactive, HT1080 IDH1KD tx inactive and DT40 TDP1 CPT inactive.
Screening Cc1cc(C)cc(NC(=O)CN(Cc2ccccc2)S(C)(=O)=O)c1 returned HT1080NT lethal inactive, IL-1B inflam inh inactive, ALOX12 inh inactive, DT40 TDP1 no CPT 13µM, HT1080 IDH1KD tx inactive and DT40 TDP1 CPT inconclusive.
Screening CCCS(=O)(=O)N1CCN(S(=O)(=O)c2ccccc2[N+](=O)[O-])CC1 returned HT1080NT lethal inactive, IL-1B inflam inh inactive, ALOX12 inh inactive, DT40 TDP1 no CPT inactive, HT1080 IDH1KD tx inactive and DT40 TDP1 CPT inactive.
For CC(C)C[C@H]1CN([C@@H](CC(C)C)CN2CCCC2CN2C(=S)NC[C@@H]2Cc2ccccc2)C(=S)N1CCc1ccccc1 (stereo partly drawn) the results were HT1080NT lethal inactive, IL-1B inflam inh inactive, ALOX12 inh inconclusive, DT40 TDP1 no CPT inconclusive, HT1080 IDH1KD tx inactive and DT40 TDP1 CPT inconclusive.
Screening CC(C)(C)c1nnc(NC(=O)c2cc(-c3ccccc3)nc3ccccc23)s1 returned HT1080NT lethal inactive, IL-1B inflam inh inactive, ALOX12 inh inconclusive, DT40 TDP1 no CPT inactive, HT1080 IDH1KD tx inactive and DT40 TDP1 CPT inactive.
For CCn1nccc1C(=O)N1CCC(Nc2nccnc2OC)CC1 the results were ALOX12 inh inactive.
